# Measurements reported in publication PMC11062922 (Nature Chemical Biology, 2023).
# Read-outs that look alike come from different tables or passages of the source.
# What was measured:
# Design in all cases: species or system human, MV4-11 + K-562 + COLO205 + SK-N-BE2 + OVCAR-8
# ABL1 = details: read-out: apparent Kd, n = 1
# ABL2 = details: read-out: apparent Kd, compound concentrations: 100 nM and 1000 nM (sheet 'Samples'), n = 1
# BCR = details: read-out: apparent Kd, n = 1
# FYN = details: read-out: apparent Kd, compound concentrations: 100 nM and 1000 nM (sheet 'Samples'), n = 1
# GAK = details: read-out: apparent Kd, compound concentrations: 100 nM and 1000 nM (sheet 'Samples'), n = 1
# HCK = details: read-out: apparent Kd, compound concentrations: 100 nM and 1000 nM (sheet 'Samples'), n = 1
# LCK = details: read-out: apparent Kd, compound concentrations: 100 nM and 1000 nM (sheet 'Samples'), n = 1
# RET = details: read-out: apparent Kd, n = 1
# RIPK2 = details: read-out: apparent Kd, compound concentrations: 100 nM and 1000 nM (sheet 'Samples'), n = 1
# RIPK3 = details: read-out: apparent Kd, compound concentrations: 100 nM and 1000 nM (sheet 'Samples'), n = 1
# TNK1 = details: read-out: apparent Kd, compound concentrations: 100 nM and 1000 nM (sheet 'Samples'), n = 1
# YES1 = details: read-out: apparent Kd, compound concentrations: 100 nM and 1000 nM (sheet 'Samples'), n = 1
# CLK1 = details: read-out: apparent Kd; compound concentrations:100 nM and 1000 nM (sheet 'Samples'); n = 1
# CLK4 = details: read-out: apparent Kd; compound concentrations:100 nM and 1000 nM (sheet 'Samples'); n = 1
# CSNK2A1;CSNK2A3 = details: read-out: apparent Kd; compound concentrations:100 nM and 1000 nM (sheet 'Samples'); n = 1
# CSNK2A2 = details: read-out: apparent Kd; compound concentrations:100 nM and 1000 nM (sheet 'Samples'); n = 1
# PTK6 = details: read-out: apparent Kd; compound concentrations: 100 nM and 1000 nM (sheet 'Samples'), CATDS: 8.1912311053812595E-2; n = 1
# [1] = compound concentrations:100 nM and 1000 nM (sheet 'Samples')
smiles,measurement,setting,value
CC(C)c1nc(-c2cccc(NS(=O)(=O)c3c(F)cccc3F)c2)c(-c2ccnc(Nc3ccc(N4CCOCC4)nc3)n2)s1.Cl [GSK1723980B],potency estimated from few doses,"ABL1; compound concentrations: 100 nM and 1000 nM (sheet 'Samples'), CATDS: 2.44032415333994E-2",301 nM
same,potency estimated from few doses,ABL2; CATDS: 5.9392404533495001E-2,61.3 nM
same,potency estimated from few doses,"BCR; compound concentrations: 100 nM and 1000 nM (sheet 'Samples'), CATDS: 2.01356126413582E-2",494 nM
same,potency estimated from few doses,FYN; CATDS: 2.5454703773251201E-2,273 nM
same,potency estimated from few doses,GAK; CATDS: 7.7994003352353694E-2,41.9 nM
same,potency estimated from few doses,HCK; CATDS: 2.2853369268103E-2,353 nM
same,potency estimated from few doses,LCK; CATDS: 3.2406283014168501E-2,166 nM
same,potency estimated from few doses,"RET; compound concentrations: 100 nM and 1000 nM (sheet 'Samples'), CATDS: 3.0852467961072601E-2",183 nM
same,potency estimated from few doses,RIPK2; CATDS: 1.9945459179113199E-2,508 nM
same,potency estimated from few doses,RIPK3; CATDS: 1.9089551984729902E-2,580 nM
same,potency estimated from few doses,TNK1; CATDS: 4.2309935228441099E-2,104 nM
same,potency estimated from few doses,YES1; CATDS: 2.9075172405301501E-2,206 nM
CC(C)c1nc(-c2cccc(NS(=O)(=O)c3c(F)cccc3F)c2F)c(-c2ccnc(Nc3ccc(N4CCOCC4)nc3)n2)s1 [GSK2008607A],potency estimated from few doses,"ABL1; compound concentrations: 100 nM and 1000 nM (sheet 'Samples'), CATDS: 2.52520437406713E-2",706 nM
same,potency estimated from few doses,ABL2; CATDS: 7.58086527625733E-2,101 nM
same,potency estimated from few doses,"BCR; compound concentrations: 100 nM and 1000 nM (sheet 'Samples'), CATDS: 3.4777380085243399E-2",355 nM
same,potency estimated from few doses,FYN; CATDS: 2.15624347754024E-2,1090 nM
same,potency estimated from few doses,GAK; CATDS: 3.3626459583734003E-2,378 nM
same,potency estimated from few doses,HCK; CATDS: 2.4637154538395101E-2,751 nM
same,potency estimated from few doses,LCK; CATDS: 4.60457501367081E-2,215 nM
same,potency estimated from few doses,"RET; compound concentrations: 100 nM and 1000 nM (sheet 'Samples'), CATDS: 4.3035202568940403E-2",241 nM
same,potency estimated from few doses,TNK1; CATDS: 8.7218482008179707E-2,82.7 nM
same,potency estimated from few doses,YES1; CATDS: 2.6088425735390001E-2,653 nM
COc1cc(/C=N/Nc2ncnc3[nH]ncc23)ccc1O [GW578748X],potency estimated from few doses,ABL1; [1],1250 nM
same,potency estimated from few doses,BCR; [1],678 nM
same,potency estimated from few doses,CLK1,1370 nM
same,potency estimated from few doses,CLK4,401 nM
same,potency estimated from few doses,CSNK2A1;CSNK2A3,384 nM
same,potency estimated from few doses,CSNK2A2,376 nM
same,potency estimated from few doses,RET; [1],494 nM
COc1cc2nccc(Nc3ccc(Oc4ccccc4)cc3)c2cc1OC.Cl [GI261656A],potency estimated from few doses,"ABL1; compound concentrations: 100 nM and 1000 nM (sheet 'Samples'), CATDS: 4.9234778502166003E-2",661 nM
same,potency estimated from few doses,FYN; CATDS: 5.8520288071811297E-2,360 nM
same,potency estimated from few doses,HCK; CATDS: 0.224802192402594,23.3 nM
same,potency estimated from few doses,LCK; CATDS: 9.1462099087555204E-2,115 nM
same,potency estimated from few doses,PTK6,147 nM
same,potency estimated from few doses,RIPK2; CATDS: 0.26781417161536297,18.1 nM
same,potency estimated from few doses,RIPK3; CATDS: 5.1839194955901301E-2,542 nM
same,potency estimated from few doses,YES1; CATDS: 0.10993421284825,78.7 nM
COc1cccc(-n2cnc3c(N/N=C/c4ccncc4)ncnc32)c1 [GW813360X],potency estimated from few doses,"ABL1; compound concentrations: 100 nM and 1000 nM (sheet 'Samples'), CATDS: 0.132287686029187",2030 nM
same,potency estimated from few doses,ABL2; CATDS: 0.19344614583088601,869 nM
same,potency estimated from few doses,"BCR; compound concentrations: 100 nM and 1000 nM (sheet 'Samples'), CATDS: 0.226928346430948",659 nM
NS(=O)(=O)CCc1cccc(Nc2nccc(-c3c(-c4cccc(NC(=O)c5c(F)cccc5F)c4)nn4ccccc34)n2)c1 [GSK336735A],potency estimated from few doses,ABL2; CATDS: 7.5550907623065294E-2,635 nM
same,potency estimated from few doses,FYN; CATDS: 5.89205391615404E-2,1140 nM
same,potency estimated from few doses,HCK; CATDS: 9.1712833747147296E-2,439 nM
same,potency estimated from few doses,LCK; CATDS: 8.1556930046594894E-2,546 nM
same,potency estimated from few doses,"RET; compound concentrations: 100 nM and 1000 nM (sheet 'Samples'), CATDS: 0.15467463345214499",196 nM
same,potency estimated from few doses,RIPK3; CATDS: 7.11931563666406E-2,719 nM
same,potency estimated from few doses,TNK1; CATDS: 8.7840058842797303E-2,475 nM
same,potency estimated from few doses,YES1; CATDS: 0.104182093569698,354 nM
N#Cc1cccc(Nc2nccc(-c3cnn4ncccc34)n2)c1 [GW778894X],potency estimated from few doses,CLK1,3.93 nM
same,potency estimated from few doses,CLK4,0.363 nM
same,potency estimated from few doses,CSNK2A1;CSNK2A3,603 nM
same,potency estimated from few doses,CSNK2A2,601 nM
